Here are results for 2 compounds from PubChem BioAssay AID588773 (The Scripps Research Institute Molecular Screening Center, 2011).

This assay is described as follows: competitive ABPP of pPAFAH versus proteome off-targets – biochemical, gel-based, FP-Rh fluorescence, mouse, HTS hit compounds, selectivity assay for pPAFAH inhibitor project, late-stage follow-up (AID 588773). The following applies: MW 30 kDa protein, at 10 µM, stronger effect = higher value.

Structures are written as SMILES. Unmarked numbers belong to inactive results.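 Rule for the calls: active = inhibition of plasma PAF acetylhydrolase at a set limit or more at 0.1 µM, with tenfold selectivity over all off-targets; inactive = inhibition below the limit or weaker selectivity.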

Regarding `CN(C)C(=O)Oc1noc2cc(Cl)ccc12`, the inhibition is 14%. `O=C(Oc1ccc([N+](=O)[O-])cc1)N1CCC(N2CCCCC2)CC1`: the inhibition was 27%.
